# In article PMC11006913:
# Substitutions are numbered along the chain they refer to.
# What was measured:
# Assay in all cases: PBM; 200 nM protein, PBS
# Settings in all cases: dsDNA, one strand shown
# HESX1 [1] = biological target: HESX1 (Homo sapiens, UniProt Q9UBX0 95-180, R165K)
# HESX1 [2] = biological target: HESX1 (Homo sapiens, UniProt Q9UBX0 95-180)
# ALX4 [3] = biological target: ALX4 (Homo sapiens, UniProt Q9H161 200-286)
# ALX4 [4] = biological target: ALX4 (Homo sapiens, UniProt Q9H161 200-286, Q225E)
# HESX1 [5] = biological target: HESX1 (Homo sapiens, UniProt Q9UBX0 95-180, R109Q)
# HESX1 [6] = biological target: HESX1 (Homo sapiens, UniProt Q9UBX0 95-180, P111T)
# HESX1 [7] = biological target: HESX1 (Homo sapiens, UniProt Q9UBX0 95-180, F115L)
# ALX3 [8] = biological target: ALX3 (Homo sapiens, UniProt O95076 139-225, N203Q)
# ALX3 [9] = biological target: ALX3 (Homo sapiens, UniProt O95076 139-225)
# ALX3 [10] = biological target: ALX3 (Homo sapiens, UniProt O95076 139-225, L168Q)
# ALX3 [11] = biological target: ALX3 (Homo sapiens, UniProt O95076 139-225, L168V)
# ALX3 [12] = biological target: ALX3 (Homo sapiens, UniProt O95076 139-225, N203S)
# VAX1 [13] = biological target: VAX1 (Homo sapiens, UniProt Q5SQQ9 86-172)
# VAX1 [14] = biological target: VAX1 (Homo sapiens, UniProt Q5SQQ9 86-172, T142I)
# VAX1 [15] = biological target: VAX1 (Homo sapiens, UniProt Q5SQQ9 86-172, K157R)
# PROP1 [16] = biological target: PROP1 (Homo sapiens, UniProt O75360 56-141)
# PROP1 [17] = biological target: PROP1 (Homo sapiens, UniProt O75360 56-141, R99H)
# PROP1 [18] = biological target: PROP1 (Homo sapiens, UniProt O75360 56-141, F88S)
# MSX2 [19] = biological target: MSX2 (Homo sapiens, UniProt P35548 130-214, R199I)
# ALX1 [20] = biological target: ALX1 (Homo sapiens, UniProt Q15699 118-204, L144V)
# ALX1 [21] = biological target: ALX1 (Homo sapiens, UniProt Q15699 118-204, L144R)
# MSX2 [22] = biological target: MSX2 (Homo sapiens, UniProt P35548 130-214)
# MSX2 [23] = biological target: MSX2 (Homo sapiens, UniProt P35548 130-214, F161Y)
# ALX1 [24] = biological target: ALX1 (Homo sapiens, UniProt Q15699 118-204)
# NKX2-6 [25] = biological target: T1, NKX2-6 (Homo sapiens, UniProt A6NCS4 118-204)
# T1 sequence: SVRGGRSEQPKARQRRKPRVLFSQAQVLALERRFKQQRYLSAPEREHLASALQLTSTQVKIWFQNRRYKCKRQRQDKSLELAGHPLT
# NKX2-6 [26] = biological target: T2, NKX2-6 (Homo sapiens, UniProt A6NCS4 118-204, F151L)
# T2 sequence: T1 sequence with F34L
# HESX1 (Homo sapiens, UniProt Q9UBX0 95-180, R109Q), sequence (Q9UBX0 95-180 R109Q): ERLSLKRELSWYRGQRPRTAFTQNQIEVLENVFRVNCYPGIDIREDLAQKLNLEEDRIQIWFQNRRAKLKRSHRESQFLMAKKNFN
# HESX1 (Homo sapiens, UniProt Q9UBX0 95-180, R165K), sequence (Q9UBX0 95-180 R165K): as the sequence (Q9UBX0 95-180 R109Q) above, with Q15R, R71K counted along it
# HESX1 (Homo sapiens, UniProt Q9UBX0 95-180), sequence (Q9UBX0 95-180): as the sequence (Q9UBX0 95-180 R109Q) above, with Q15R counted along it
# HESX1 (Homo sapiens, UniProt Q9UBX0 95-180, P111T), sequence (Q9UBX0 95-180 P111T): as the sequence (Q9UBX0 95-180 R109Q) above, with Q15R, P17T counted along it
# HESX1 (Homo sapiens, UniProt Q9UBX0 95-180, F115L), sequence (Q9UBX0 95-180 F115L): as the sequence (Q9UBX0 95-180 R109Q) above, with Q15R, F21L counted along it
# VAX1 (Homo sapiens, UniProt Q5SQQ9 86-172, T142I), sequence (Q5SQQ9 86-172 T142I): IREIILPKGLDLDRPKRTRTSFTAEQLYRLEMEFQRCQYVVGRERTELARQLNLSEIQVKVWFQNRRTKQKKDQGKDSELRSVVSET
# PROP1 (Homo sapiens, UniProt O75360 56-141, R99H), sequence (O75360 56-141 R99H): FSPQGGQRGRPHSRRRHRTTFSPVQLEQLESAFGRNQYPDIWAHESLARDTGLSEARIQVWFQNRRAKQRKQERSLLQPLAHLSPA
# VAX1 (Homo sapiens, UniProt Q5SQQ9 86-172), sequence (Q5SQQ9 86-172): as the sequence (Q5SQQ9 86-172 T142I) above, with I57T counted along it
# VAX1 (Homo sapiens, UniProt Q5SQQ9 86-172, K157R), sequence (Q5SQQ9 86-172 K157R): as the sequence (Q5SQQ9 86-172 T142I) above, with I57T, K72R counted along it
# PROP1 (Homo sapiens, UniProt O75360 56-141, F88S), sequence (O75360 56-141 F88S): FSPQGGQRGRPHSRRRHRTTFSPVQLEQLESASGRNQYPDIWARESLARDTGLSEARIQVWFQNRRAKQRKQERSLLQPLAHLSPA
# MSX2 (Homo sapiens, UniProt P35548 130-214, F161Y), sequence (P35548 130-214 F161Y): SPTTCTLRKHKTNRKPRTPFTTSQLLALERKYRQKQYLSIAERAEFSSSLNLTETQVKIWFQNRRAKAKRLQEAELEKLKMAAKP
# ALX4 (Homo sapiens, UniProt Q9H161 200-286, Q225E), sequence (Q9H161 200-286 Q225E): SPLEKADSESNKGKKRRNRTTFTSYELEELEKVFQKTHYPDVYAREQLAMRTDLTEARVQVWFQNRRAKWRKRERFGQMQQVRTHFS
# MSX2 (Homo sapiens, UniProt P35548 130-214), sequence (P35548 130-214): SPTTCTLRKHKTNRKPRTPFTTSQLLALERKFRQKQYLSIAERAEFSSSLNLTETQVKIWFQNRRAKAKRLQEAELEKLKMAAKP
# MSX2 (Homo sapiens, UniProt P35548 130-214, R199I), sequence (P35548 130-214 R199I): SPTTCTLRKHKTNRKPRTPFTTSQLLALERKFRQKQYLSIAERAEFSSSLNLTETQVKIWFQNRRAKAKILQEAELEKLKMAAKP
# ALX3 (Homo sapiens, UniProt O95076 139-225, N203Q), sequence (O95076 139-225 N203Q): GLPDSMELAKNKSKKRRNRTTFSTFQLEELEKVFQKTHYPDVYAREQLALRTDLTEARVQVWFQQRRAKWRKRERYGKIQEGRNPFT
# ALX3 (Homo sapiens, UniProt O95076 139-225, L168V), sequence (O95076 139-225 L168V): as the sequence (O95076 139-225 N203Q) above, with L30V, Q65N counted along it
# ALX4 (Homo sapiens, UniProt Q9H161 200-286), sequence (Q9H161 200-286): as the sequence (Q9H161 200-286 Q225E) above, with E26Q counted along it
# ALX1 (Homo sapiens, UniProt Q15699 118-204, L144R), sequence (Q15699 118-204 L144R): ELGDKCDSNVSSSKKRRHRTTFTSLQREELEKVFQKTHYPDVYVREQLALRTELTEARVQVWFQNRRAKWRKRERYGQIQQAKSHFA
# ALX3 (Homo sapiens, UniProt O95076 139-225, N203S), sequence (O95076 139-225 N203S): as the sequence (O95076 139-225 N203Q) above, with Q65S counted along it
# ALX3 (Homo sapiens, UniProt O95076 139-225), sequence (O95076 139-225): as the sequence (O95076 139-225 N203Q) above, with Q65N counted along it
# ALX1 (Homo sapiens, UniProt Q15699 118-204), sequence (Q15699 118-204): as the sequence (Q15699 118-204 L144R) above, with R27L counted along it
# ALX3 (Homo sapiens, UniProt O95076 139-225, L168Q), sequence (O95076 139-225 L168Q): as the sequence (O95076 139-225 N203Q) above, with L30Q, Q65N counted along it
# ALX1 (Homo sapiens, UniProt Q15699 118-204, L144V), sequence (Q15699 118-204 L144V): as the sequence (Q15699 118-204 L144R) above, with R27V counted along it
# PROP1 (Homo sapiens, UniProt O75360 56-141), sequence (O75360 56-141): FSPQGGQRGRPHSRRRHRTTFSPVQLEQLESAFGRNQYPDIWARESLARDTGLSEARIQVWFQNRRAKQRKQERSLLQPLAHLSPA
sequence,measurement,setting,value
ATTATTTG,binding signal,HESX1 [1],"8.97 upbm affinity estimate (log intensity, higher = more binding, comparable within an allelic series)"
same,binding signal,HESX1 [2],"8.9 upbm affinity estimate (log intensity, higher = more binding, comparable within an allelic series)"
AGAGGCAC,binding signal,HESX1 [1],"6.29 upbm affinity estimate (log intensity, higher = more binding, comparable within an allelic series)"
same,binding signal,ALX4 [3],"8.1 upbm affinity estimate (log intensity, higher = more binding, comparable within an allelic series)"
same,binding signal,ALX4 [4],"8.02 upbm affinity estimate (log intensity, higher = more binding, comparable within an allelic series)"
same,binding signal,HESX1 [2],"6.48 upbm affinity estimate (log intensity, higher = more binding, comparable within an allelic series)"
same,binding signal,HESX1 [5],"6.44 upbm affinity estimate (log intensity, higher = more binding, comparable within an allelic series)"
same,binding signal,HESX1 [6],"6.5 upbm affinity estimate (log intensity, higher = more binding, comparable within an allelic series)"
same,binding signal,HESX1 [7],"6.64 upbm affinity estimate (log intensity, higher = more binding, comparable within an allelic series)"
CTAGGGCC,binding signal,HESX1 [1],"6.49 upbm affinity estimate (log intensity, higher = more binding, comparable within an allelic series)"
same,binding signal,HESX1 [2],"6.45 upbm affinity estimate (log intensity, higher = more binding, comparable within an allelic series)"
same,binding signal,ALX3 [8],"7.79 upbm affinity estimate (log intensity, higher = more binding, comparable within an allelic series)"
same,binding signal,ALX3 [9],"7.79 upbm affinity estimate (log intensity, higher = more binding, comparable within an allelic series)"
same,binding signal,HESX1 [5],"6.47 upbm affinity estimate (log intensity, higher = more binding, comparable within an allelic series)"
same,binding signal,ALX3 [10],"7.79 upbm affinity estimate (log intensity, higher = more binding, comparable within an allelic series)"
same,binding signal,HESX1 [6],"6.36 upbm affinity estimate (log intensity, higher = more binding, comparable within an allelic series)"
same,binding signal,ALX3 [11],"7.77 upbm affinity estimate (log intensity, higher = more binding, comparable within an allelic series)"
same,binding signal,HESX1 [7],"6.42 upbm affinity estimate (log intensity, higher = more binding, comparable within an allelic series)"
same,binding signal,ALX3 [12],"7.79 upbm affinity estimate (log intensity, higher = more binding, comparable within an allelic series)"
GCGTGGCC,binding signal,HESX1 [1],"6.46 upbm affinity estimate (log intensity, higher = more binding, comparable within an allelic series)"
same,binding signal,HESX1 [2],"6.31 upbm affinity estimate (log intensity, higher = more binding, comparable within an allelic series)"
same,binding signal,HESX1 [5],"6.39 upbm affinity estimate (log intensity, higher = more binding, comparable within an allelic series)"
same,binding signal,VAX1 [13],"7.21 upbm affinity estimate (log intensity, higher = more binding, comparable within an allelic series)"
same,binding signal,HESX1 [6],"6.37 upbm affinity estimate (log intensity, higher = more binding, comparable within an allelic series)"
same,binding signal,HESX1 [7],"6.39 upbm affinity estimate (log intensity, higher = more binding, comparable within an allelic series)"
same,binding signal,VAX1 [14],"7.36 upbm affinity estimate (log intensity, higher = more binding, comparable within an allelic series)"
same,binding signal,VAX1 [15],"6.97 upbm affinity estimate (log intensity, higher = more binding, comparable within an allelic series)"
AGTCGCGC,binding signal,HESX1 [1],"6.38 upbm affinity estimate (log intensity, higher = more binding, comparable within an allelic series)"
same,binding signal,HESX1 [2],"6.32 upbm affinity estimate (log intensity, higher = more binding, comparable within an allelic series)"
same,binding signal,HESX1 [5],"6.51 upbm affinity estimate (log intensity, higher = more binding, comparable within an allelic series)"
same,binding signal,VAX1 [13],"7.29 upbm affinity estimate (log intensity, higher = more binding, comparable within an allelic series)"
same,binding signal,HESX1 [6],"6.45 upbm affinity estimate (log intensity, higher = more binding, comparable within an allelic series)"
same,binding signal,HESX1 [7],"6.58 upbm affinity estimate (log intensity, higher = more binding, comparable within an allelic series)"
same,binding signal,VAX1 [14],"7.12 upbm affinity estimate (log intensity, higher = more binding, comparable within an allelic series)"
same,binding signal,VAX1 [15],"7.18 upbm affinity estimate (log intensity, higher = more binding, comparable within an allelic series)"
CTTGGCGA,binding signal,HESX1 [1],"6.46 upbm affinity estimate (log intensity, higher = more binding, comparable within an allelic series)"
same,binding signal,HESX1 [2],"6.46 upbm affinity estimate (log intensity, higher = more binding, comparable within an allelic series)"
same,binding signal,PROP1 [16],"6.63 upbm affinity estimate (log intensity, higher = more binding, comparable within an allelic series)"
same,binding signal,HESX1 [5],"6.48 upbm affinity estimate (log intensity, higher = more binding, comparable within an allelic series)"
same,binding signal,PROP1 [17],"6.61 upbm affinity estimate (log intensity, higher = more binding, comparable within an allelic series)"
same,binding signal,HESX1 [6],"6.51 upbm affinity estimate (log intensity, higher = more binding, comparable within an allelic series)"
same,binding signal,PROP1 [18],"6.64 upbm affinity estimate (log intensity, higher = more binding, comparable within an allelic series)"
same,binding signal,HESX1 [7],"6.53 upbm affinity estimate (log intensity, higher = more binding, comparable within an allelic series)"
AGTAATTG,binding signal,HESX1 [1],"11.8 upbm affinity estimate (log intensity, higher = more binding, comparable within an allelic series)"
same,binding signal,HESX1 [2],"12 upbm affinity estimate (log intensity, higher = more binding, comparable within an allelic series)"
same,binding signal,MSX2 [19],"12.5 upbm affinity estimate (log intensity, higher = more binding, comparable within an allelic series)"
same,binding signal,ALX1 [20],"11.4 upbm affinity estimate (log intensity, higher = more binding, comparable within an allelic series)"
same,binding signal,ALX1 [21],"10.9 upbm affinity estimate (log intensity, higher = more binding, comparable within an allelic series)"
same,binding signal,MSX2 [22],"13.7 upbm affinity estimate (log intensity, higher = more binding, comparable within an allelic series)"
same,binding signal,HESX1 [5],"8.47 upbm affinity estimate (log intensity, higher = more binding, comparable within an allelic series)"
same,binding signal,PROP1 [17],"11 upbm affinity estimate (log intensity, higher = more binding, comparable within an allelic series)"
same,binding signal,HESX1 [6],"10.3 upbm affinity estimate (log intensity, higher = more binding, comparable within an allelic series)"
same,binding signal,MSX2 [23],"13.4 upbm affinity estimate (log intensity, higher = more binding, comparable within an allelic series)"
same,binding signal,HESX1 [7],"7.48 upbm affinity estimate (log intensity, higher = more binding, comparable within an allelic series)"
same,binding signal,ALX1 [24],"12 upbm affinity estimate (log intensity, higher = more binding, comparable within an allelic series)"
CAGCTCGG,binding signal,HESX1 [1],"6.3 upbm affinity estimate (log intensity, higher = more binding, comparable within an allelic series)"
same,binding signal,HESX1 [2],"6.27 upbm affinity estimate (log intensity, higher = more binding, comparable within an allelic series)"
same,binding signal,NKX2-6 [25],"8.88 upbm affinity estimate (log intensity, higher = more binding, comparable within an allelic series)"
same,binding signal,HESX1 [5],"6.34 upbm affinity estimate (log intensity, higher = more binding, comparable within an allelic series)"
same,binding signal,HESX1 [6],"6.3 upbm affinity estimate (log intensity, higher = more binding, comparable within an allelic series)"
same,binding signal,NKX2-6 [26],"9.23 upbm affinity estimate (log intensity, higher = more binding, comparable within an allelic series)"
same,binding signal,HESX1 [7],"6.51 upbm affinity estimate (log intensity, higher = more binding, comparable within an allelic series)"
CGCCACGA,binding signal,HESX1 [1],"6.55 upbm affinity estimate (log intensity, higher = more binding, comparable within an allelic series)"
same,binding signal,HESX1 [2],"6.36 upbm affinity estimate (log intensity, higher = more binding, comparable within an allelic series)"
same,binding signal,HESX1 [5],"6.47 upbm affinity estimate (log intensity, higher = more binding, comparable within an allelic series)"
same,binding signal,HESX1 [6],"6.47 upbm affinity estimate (log intensity, higher = more binding, comparable within an allelic series)"
same,binding signal,HESX1 [7],"6.57 upbm affinity estimate (log intensity, higher = more binding, comparable within an allelic series)"
CTCAATAC,binding signal,HESX1 [1],"7.27 upbm affinity estimate (log intensity, higher = more binding, comparable within an allelic series)"
same,binding signal,HESX1 [2],"7.48 upbm affinity estimate (log intensity, higher = more binding, comparable within an allelic series)"
same,binding signal,HESX1 [5],"7.22 upbm affinity estimate (log intensity, higher = more binding, comparable within an allelic series)"
same,binding signal,HESX1 [6],"7.29 upbm affinity estimate (log intensity, higher = more binding, comparable within an allelic series)"
